About 25,000 (6.9%) of roughly 360,000 compounds were called active. Another 9% or so got no clear call; they are omitted. Calls follow the shape of the dose curve; as a rule, active = well fitted inhibition curve with a large enough effect; inconclusive = small, poorly fitted or top-dose-only effect; inactive = flat fitted curve, though single readings scatter. What follows is part of a selection rich in actives, with near analogues and random picks from the rest. A call without a number means that no potency is given here.
Target: Luciferin 4-monooxygenase (Photinus pyralis) (UniProt P08659)
Assay: qHTS profiling assay for firefly luciferase inhibitor/activator using purifed enzyme and Km concentrations of substrates (counterscreen for miR-21 project); also: nearly all actives have a fitted effect of over 55% in size
Details: purified FLuc, luminescence inhibition; series mostly up to 57.5 µM
In short: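 Purified P. pyralis luciferase (10nM final) with 10uM D-luciferin and 10uM ATP (Km levels) in 50mM Tris acetate pH 7.5, 10mM Mg acetate, 0.01% Tween-20, 0.05% BSA; qHTS 6-point titration, ~60 µM downward; luminescence read.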
Potency is read from the fitted curve at half-maximal effect.

Luciferin 4-monooxygenase (Photinus pyralis), sequence (P08659 whole entry, looked up): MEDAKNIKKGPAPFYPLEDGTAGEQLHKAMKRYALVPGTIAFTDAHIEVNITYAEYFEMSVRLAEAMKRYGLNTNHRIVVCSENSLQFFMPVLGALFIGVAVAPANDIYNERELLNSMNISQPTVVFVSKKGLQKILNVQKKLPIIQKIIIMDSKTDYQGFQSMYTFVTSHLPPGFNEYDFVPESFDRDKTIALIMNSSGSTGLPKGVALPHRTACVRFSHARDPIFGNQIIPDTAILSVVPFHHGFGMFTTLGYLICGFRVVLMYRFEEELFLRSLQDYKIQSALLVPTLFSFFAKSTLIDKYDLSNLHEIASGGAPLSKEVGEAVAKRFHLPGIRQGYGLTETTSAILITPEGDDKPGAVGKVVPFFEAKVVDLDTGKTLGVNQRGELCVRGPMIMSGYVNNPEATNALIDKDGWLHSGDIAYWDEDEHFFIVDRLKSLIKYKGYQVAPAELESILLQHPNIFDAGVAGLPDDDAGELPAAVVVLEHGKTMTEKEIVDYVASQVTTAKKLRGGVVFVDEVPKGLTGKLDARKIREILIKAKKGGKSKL

SMILES	Potency
CC(=O)N1CCN(CC(=O)Nc2ccc(C)c(F)c2)CC1	inactive
CC(C)CC(NS(=O)(=O)c1ccc2c(c1)oc(=O)n2C)C(=O)NCc1ccccc1Cl (stereo unspecified)	inactive
Cc1ccc(C(C)C)c(OCCSc2nc3ccccc3n2CC(=O)O)c1	inactive
O=C(CCN1CCCO1)N1CCCC(N2CCN(c3cccc(C(F)(F)F)c3)CC2)C1 (stereo unspecified)	inactive
CO/N=C/c1cn(-c2ccc(Cl)cc2)nn1	inactive
CCN(C(=O)Cn1cc(S(=O)(=O)N2CCN(c3ccccc3F)CC2)c2ccccc2c1=O)c1ccc(C)c(C)c1	inactive
O=C(CC1N=C2c3ccccc3N=C(SCc3cccc(Cl)c3)N2C1=O)NCc1ccc2c(c1)OCO2 (stereo unspecified)	inactive
CCC(=O)NC(Nc1cc(C)ccn1)(C(F)(F)F)C(F)(F)F	inactive
COc1ccc(NC(=O)ON=C2c3ccccc3-c3ccccc32)cc1	21.3 µM (active)
Cc1[nH]n(C(N)=S)c(=O)c1N=Nc1ccc(Cl)cc1Cl	10.7 µM (active)
O=C(/C=C/c1ccccc1Cl)Nc1ccc(S(=O)(=O)Nc2ncccn2)cc1	13.5 µM (active)
COc1ccc(S(=O)(=O)N(CC(=O)N/N=C/c2ccc(C(=O)O)cc2)Cc2ccccc2)cc1OC	inactive
CC(C)CCNC(=O)Cn1c(=O)oc2cc(S(=O)(=O)N3CC(C)CC(C)C3)ccc21 (stereo unspecified)	inactive
CCN1C(=O)c2ccccc2Sc2ccc(NC(=O)Cc3ccc(OC)cc3)cc21	inactive
CN1CCN(C(=O)CCc2ncc(C(F)(F)F)cc2Cl)CC1	inactive
Cc1ccccc1-c1nc(SCC(=O)N(C)c2ccccc2)c2c(=O)n(C)c(=O)n(C)c2n1	inactive
CCOC(=O)C1CCN(c2ncnc3c2c(-c2ccccc2)cn3-c2cccc(C)c2)CC1	inactive
CCc1cccc(NC(=O)CCC(=O)O)c1	inactive
O=C(NCc1ccc2c(c1)OCO2)c1ccc(Cl)s1	inactive
COc1ccc(OCCn2cc(C(=O)C3CCCCC3)c3ccccc32)cc1	inactive
CCOC(=O)C1=C(c2ccccc2)N=C2SCC(=O)N2C1c1ccc(O)c(OC)c1 (stereo unspecified)	inactive
COC(=O)c1ccc(CSc2nc3cc(Cl)ccc3o2)cc1	inactive

SMILES	Potency
Cn1c(CCN2CCCC2)nc2cc(NS(=O)(=O)c3ccccc3)ccc21	inactive
CCOc1ccc(C(C)NC(=O)CN2C(=O)NC3(CCCCC3)C2=O)cc1OCC (stereo unspecified)	inactive
CC(C)NS(=O)(=O)c1ccc(NC(=O)c2cccnc2)cc1	inactive
Cc1ccc2[nH]c(=O)c(CN(CC3COCCO3)C(=O)Nc3ccccc3C)cc2c1 (stereo unspecified)	inactive
Cc1cc2nc(-c3ccc(NC(=O)c4cc5ccccc5o4)cc3)oc2cc1C	23.9 µM (active)
CC(=O)c1ccc(NC(=O)c2cc(-c3cccs3)on2)cc1	inactive
Cc1cccc(NC(=O)/C(=C\c2ccco2)NC(=O)c2ccccc2)c1	inactive
CCC(=O)N1CCc2cc(Br)cc(S(=O)(=O)Nc3ccc(C)cc3C)c21	inactive
COc1cc(C(c2c(NC(=O)c3ccco3)sc(C)c2C)N2CCOCC2)cc(OC)c1OC (stereo unspecified)	inactive
Cc1cc(=O)n2[nH]c(-c3sccc3-n3c(C)ccc3C)cc2n1	inactive
COc1ccc(-n2c(=O)c3ccccc3n(Cc3ccccc3Cl)c2=O)cc1	inactive
CN1C(=O)c2[nH]nc(-c3ccc(F)cc3)c2C1c1ccccn1 (stereo unspecified)	inactive
CC(C)NS(=O)(=O)c1ccc(NC(=O)C2CCCCC2)cc1	inactive
Cc1cccc(C(=O)N2CCc3c([nH]c4ccccc34)C2CC(C)C)n1 (stereo unspecified)	16.9 µM (active)
CCN(CC)c1ccc2cc(C(N)=O)/c(=N\NC(=O)c3ccncc3)oc2c1	16.9 µM (active)
Cc1c(C(=O)N/N=C/c2ccccc2)[nH]c2c([N+](=O)[O-])cccc12	inactive
CN1C(=O)c2cccc3c(N)ccc(c23)C1=O	inactive
CCOc1ccccc1NC(=O)CCn1cnnn1	inactive
CCc1ccccc1N1CC(c2nc3ccccc3n2CCCCOc2ccccc2)CC1=O (stereo unspecified)	inactive
COc1ccc(-c2nnc(SCc3cccnc3)o2)cc1	21.3 µM (active)
CCOc1ccc2nc(NC(=O)CSc3nc4c(c(=O)n(C)c(=O)n4C)n3CC)sc2c1	inactive
CCOC(=O)N1CCC(NC(=O)c2ccc3nc(N4CCOCC4)sc3c2)CC1	inactive

SMILES	Potency
O=C(CSc1ncc(CO)n1Cc1ccc(Cl)cc1)NCc1ccc(F)cc1	inactive
CC(=O)Nc1cccc(/C(C)=N/NC(=O)c2c(-c3ccccc3Cl)noc2C)c1	inactive
CC1(C)NC(=O)N(CC(=O)N2CCN(S(=O)(=O)c3ccccc3F)CC2)C1=O	inactive
Cc1ccc(-c2nnc3c4ccccc4c(C)nn23)cc1NC(=O)c1cccc(Br)c1	inactive
Cc1ccc(/C=N/NC(=O)C(NC(=O)c2ccccc2)c2n[nH]c(=O)c3ccccc23)cc1 (stereo unspecified)	19 µM (active)
COc1ccc2c(c1)CCc1cn3ncc(C#N)c3nc1-2	inactive
COc1ccc(NC(=O)c2cn(-c3ccccc3)nc2SC)cc1	15.1 µM (active)
CC1CC(C)CN(C/C=C/c2ccccc2[N+](=O)[O-])C1 (stereo unspecified)	inactive
Cc1[nH]c(=O)c(C(=O)/C=C/c2ccccc2)c2c1CCCC2	inactive
Cc1ccc2c(c1)N(C(=O)CCC(=O)NCc1ccccc1F)CC(C)O2 (stereo unspecified)	inactive
N/C(=N\OC(=O)CCC1CCCCC1)c1ccccn1	0.536 µM (active)
CSc1ccc(C2C(C(=O)Nc3ccccc3)=C(C)Nc3nc4ccccc4n32)cc1 (stereo unspecified)	inactive
COc1cc2ccccc2cc1C(=O)Nc1ccccc1C	8.49 µM (active)
O=C(NCC(c1cccs1)N1CCOCC1)c1cc(-c2ccccn2)nc2ccccc12 (stereo unspecified)	inactive
COc1ccc(Cl)cc1C(=O)OCC(=O)NCc1cccs1	inactive
CSCCNCc1cn(-c2ccc(F)cc2F)nc1-c1ccccc1C	inactive
Cc1ccc(-n2nc3ccc(NC(=O)/C=C/c4ccco4)cc3n2)cc1C	9.53 µM (active)
COc1ccc(-c2cc3ncccc3cn2)cc1	5.36 µM (active)
Cc1ccc(/C=C2\CCn3c2nc2cc(C(=O)O)ccc2c3=O)c(C)c1	inactive
COc1ccccc1CCC(=O)NNC(=O)c1ccncc1	inactive
CCOc1ccc(S(=O)(=O)N2CCC(C(=O)NCC(=O)Nc3cccc(Cl)c3C)CC2)cc1	inactive
COc1ccccc1C(CNC(=O)c1cccc(S(=O)(=O)Nc2ccc(F)cc2)c1)N(C)C (stereo unspecified)	inactive

From PubChem BioAssay AID588342 (National Center for Advancing Translational Sciences (NCATS), 2011)
